# From ChEMBL document CHEMBL3988442, “University of Dundee, Small-Polar-MMV Screening Library” (2021)
# Target: Sialic acid-binding Ig-like lectin 9 (Homo sapiens) (UniProt Q9Y336)
# Test: Hs-Siglec9 ALPHAscreen SOP 20170721
# Parameters: scale not given: direction of the effect not stated beside the values
# Conditions: 10 µM
# Chain of Sialic acid-binding Ig-like lectin 9 (Homo sapiens) (Q9Y336 whole entry): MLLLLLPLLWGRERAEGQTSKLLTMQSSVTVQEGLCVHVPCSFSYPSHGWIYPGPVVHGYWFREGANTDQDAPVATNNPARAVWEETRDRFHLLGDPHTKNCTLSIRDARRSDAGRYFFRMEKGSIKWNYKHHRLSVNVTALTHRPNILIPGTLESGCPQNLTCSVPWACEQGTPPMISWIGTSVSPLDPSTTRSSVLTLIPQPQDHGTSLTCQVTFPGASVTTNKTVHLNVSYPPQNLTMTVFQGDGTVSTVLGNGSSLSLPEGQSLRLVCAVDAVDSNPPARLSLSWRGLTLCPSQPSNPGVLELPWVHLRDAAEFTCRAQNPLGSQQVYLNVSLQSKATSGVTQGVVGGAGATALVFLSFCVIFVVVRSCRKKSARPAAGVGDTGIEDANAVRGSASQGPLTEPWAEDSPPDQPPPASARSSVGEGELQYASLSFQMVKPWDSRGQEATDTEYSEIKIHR
row,Compound,Percent Effect
1,Cn1c(NCC(O)c2ccc(F)cc2F)c(C#N)c(=O)n(C)c1=O (stereo not given),-5.84%
2,CC(CNC(=O)N1CCSCC1)Cc1cccs1 (stereo not given),-1.72%
3,NC(=O)COc1cccc(C(=O)N2CCCC(n3ccnc3)C2)c1 (stereo not given),11.8%
4,CCC(O)CNC(=O)c1coc(COc2ccc3sc(C)nc3c2)n1 (stereo not given),-4.04%
5,CCNC(=O)N1CCC2(C1)c1ccccc1S(=O)(=O)N2CCC(C)C (stereo not given),-1.77%
6,Cc1ccc(C(CNCc2cnn(C(C)C)c2)N2CCOCC2)s1 (stereo not given),-2.96%
7,COc1cccc(C(=O)Nc2cc(CC(C)C)nn2C)c1,6.82%
8,Cc1cc(F)ccc1CN1CCCC2(C1)OCCO2,-3.22%
9,CCN(Cc1ccco1)C(=O)Nc1cc(C(F)(F)F)c[nH]c1=O,-6.37%
10,O=C(c1ccccc1OCC1CC1)N1CCCC(n2ccnc2)C1 (stereo not given),-0.0308%
11,Cn1nc(CNC(=O)NCc2ccc(Cl)cc2)c2c1CCOC2,7.81%
12,O=C(NCC(Cc1cccc(F)c1)N1CCCC1=O)c1ccccc1 (stereo not given),-11%
13,CSCC(C)(O)CNC(=O)c1ccc(Br)cc1F (stereo not given),0.101%
14,CCN1CCC(c2nc3ccc(NC(C)C)cn3n2)CC1,-3.17%
15,COc1ccc(Oc2cncc(C3CCCN3C(C)=O)n2)cc1 (stereo not given),-7.65%
16,CCn1nc(C)c(CNC(=O)c2cn(CCC3CCCCN3)nn2)c1C (stereo not given),4.73%
17,N#Cc1ccc(N2CCN(C(=O)c3cc(C4CC4)[nH]n3)CC2)c(F)c1,19.3%
18,CNS(=O)(=O)c1ccc(C(=O)N2CCCC2c2ccccc2)o1 (stereo not given),2.47%
19,CC(=O)c1c(F)cccc1N1CCC(CS(N)(=O)=O)CC1,-0.254%
20,Cc1ccc(CC(=O)NC(C)C(=O)N2CCS(=O)(=O)CC2)cc1 (stereo not given),4.88%
